# From PubChem
# Six1-Eya2 inh – inhibitors of human Six1/Eya2 interaction | 360,000 compounds, 0.56% hits | AlphaScreen GST-Six1/His-Eya2 binding, biochemical; hits give low values | activity change, % (no concentration beside the values) | Q15475+O00167
#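 Homogeneous AlphaScreen proximity assay pairing GST-Six1 with His-tagged Eya2 (added as 5X mix: 250 nM and 500 nM) in 50 mM Tris pH 8.0, 300 mM NaCl, 1 mM TCEP. Glutathione donor and nickel acceptor beads; 1 h, 37 °C, dark.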
# PI4K2A inh – inhibitors of human PI4K2A; purified PI4K2A, ADP-Glo luminescence, 1 h; hits give low values; 420,000 compounds, 0.13% hits; Q9BTU6; activity change, negative = inhibition, % at 76.9 µM; in the data active = activity change below about -50%; inconclusive = mostly about -30% to -49%;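 note: -100% = wells without enzyme as full effect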
# Target sequence (Q9BTU6 whole entry, looked up): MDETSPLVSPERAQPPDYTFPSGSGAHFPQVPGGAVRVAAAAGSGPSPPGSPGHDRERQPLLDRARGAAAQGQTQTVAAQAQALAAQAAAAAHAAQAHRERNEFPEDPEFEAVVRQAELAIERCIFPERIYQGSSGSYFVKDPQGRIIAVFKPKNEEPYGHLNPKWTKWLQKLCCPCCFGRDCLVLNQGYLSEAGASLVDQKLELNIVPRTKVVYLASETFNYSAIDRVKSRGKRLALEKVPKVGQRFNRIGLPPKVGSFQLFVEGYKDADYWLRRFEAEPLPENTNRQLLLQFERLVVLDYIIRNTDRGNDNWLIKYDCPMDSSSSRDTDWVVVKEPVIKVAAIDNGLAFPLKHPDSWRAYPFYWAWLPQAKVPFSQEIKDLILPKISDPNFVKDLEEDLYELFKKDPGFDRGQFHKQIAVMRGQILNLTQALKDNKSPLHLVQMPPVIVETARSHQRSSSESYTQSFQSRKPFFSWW
#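 PI4K2A activity was measured by ADP-Glo luminescence: enzyme (4 ug/mL stock) and phosphatidylinositol (1.2 mM stock) in Tris pH 7.5/MgCl2/EGTA/Triton X-100 buffer were reacted with ATP (300 microM stock) for one hour at ambient temperature.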
# CtBP-E1A blk – CtBP/E1A binding inhibition; AlphaScreen GST-E1A/His-CtBP binding, 1536-well; hits give low values; activity change, % (no concentration beside the values); 340,000 compounds, 0.49% hits; AID 651724
#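 Protein mix (5X: 125 nM each GST-E1A, His-CtBP) was incubated with pinned compound 2 h at 37 deg C in dark, in 50 mM Tris pH 8.0 buffer with 300 mM NaCl. Glutathione donor and nickel acceptor beads followed; AlphaScreen signal read after 1 h.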
# PI5P4Ka inh – inhibitors of human PI5P4K alpha; P48426; 330,000 compounds, 1.2% hits; AID 652105; PI5P4Kalpha enzyme, ADP-Glo luminescence, 60 min; hits give low values; max response, %; active = max response of -50% or lower; inconclusive = between -30% and -50%; inactive = -30% or higher; note: value at the top dose of about 77 µM
#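 Compounds were pin-transferred onto PI5P4Kalpha and substrate in HEPES pH 7.4 buffer with EGTA, CHAPS and 5% DMSO. ATP (5 microM final) started the reaction, which ran 60 minutes at room temperature before ADP-Glo detection.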
# Akt phos inh – Akt phosphorylation inhibition; Neuro2A IGF-stimulated pAkt S473 HTRF, 20 min; hits give low values; activity change, % for hits at 50 µM; 360,000 compounds, 0.32% hits; in the data active = activity change below about -80%; inconclusive = mostly about -51% to -80%
#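 Neuro2A cells (4,500/well, DMEM with 0.5% FBS) were treated with compound at a single 50 µM final concentration, stimulated with 6 nM IGF for 20 min at 37 °C, and lysed. Phospho-Akt Ser473 was read by HTRF as 665/615 ratio ×10^4.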
# Starred values were filed as active, the others as inactive; i = inactive; u = inconclusive; x = no result shown; ! = not active in a repeat. Rows were chosen to be rich in hits. Some 1.8% of all compounds tested hit in one or more screens of this group. Cut-off read from the data, not from the text of the source, unless noted: active = activity change below about -65%; inconclusive = mostly about -30% to -63%; inactive = weaker than that. Unless noted, % is set by controls: 0 for no effect and ±100 for the full control effect.
SMILES,Six1-Eya2 inh,PI4K2A inh,CtBP-E1A blk,PI5P4Ka inh,Akt phos inh
O=C1C=CC(=O)c2c(O)c(N3CCN(CCO)CC3)c(Cl)c(O)c21,u,-57*,-13,u,i
NC1=CC(=O)C(=O)c2ccccc21,1,u,-24,-15,i
Cc1ccc(C2C3=C(CCCC3=O)Nc3[nH]c(=S)[nH]c(=O)c32)cc1 (configuration not stated),-3,-2,1,x,i
CN(CC(=O)Nc1cccc(F)c1)C(=O)c1ccc(COc2ccccc2)cc1,-70*,-13,-9,4,i
CCOC(=O)c1c(C)[nH]c(=S)c(C#N)c1-c1ccc(Cl)cc1,2,-2,x,-16,i
S=c1c2c(nc3nc[nH]n13)CCC2,-13,u,x,-11,i
c1ccc(CN(Cc2cccs2)C(c2cccs2)c2nnnn2C2CCCC2)cc1 (configuration not stated),3,3,4,1,i
CC(=O)c1ccc(N2CCN(C(=O)c3n[nH]c4ccccc34)CC2)cc1,0,-1,-15,2,i
COCCn1c(C)cc(C2=NNC(=Nc3ccc(OC)cc3)SC2)c1C,-8,-1,-11,x,i
Cc1ccc(-c2cn3cccc(C)c3n2)cc1NS(=O)(=O)c1ccccc1,x,1,x,x,x
O=C(O)c1cc2nc3c(c(C(F)(F)F)n2n1)CCc1ccccc1-3,u,-4,-26,-17,-114%*
C[C@H](NC(=O)c1ccccc1)C(=O)Nc1nc(-c2ccccn2)cs1,-84*,4,-81*,-1,i
O=C(CNCc1ccccn1)N1CCc2ccccc2C1,-89*,-5,-95*,-2,i
CC(C)CC1NC(=S)N(C2CCCCC2)C1=O (configuration not stated),2,-2,3,-59*,i
ON=Cc1ccnc2ccccc12,-1,11,3,8,i
CCCNC(=O)NC(=O)COc1c(F)c(F)cc(F)c1F,5,-6,-9,-3,-102%*
C/C(=N\NC(=O)c1ccc(Br)cc1)c1cccc(NC(=O)c2cccnc2)c1,0,10,0,3,i
Cc1cc(C(=O)N/N=C/c2c(C)n(C)c3ccccc23)n[nH]1,-1,3,-9,-5,i
O=C(NC(NCc1ccccn1)(C(F)(F)F)C(F)(F)F)c1ccco1,-73*,0,u,x,x
CCOc1ccc(C=NNc2ccc(S(=O)(=O)Nc3ccccc3C(=O)O)cc2[N+](=O)[O-])cc1OC,-12,0,-3,-74*,i
O=C(CSc1ccc(S(=O)(=O)N2CCOCC2)cn1)Nc1ccc(OC(F)F)cc1,4,0,-2,12,i
O=C(Nc1nnc(CSCc2ccc(F)cc2)s1)c1ccc([N+](=O)[O-])cc1,1,-5,-2,u,i
COc1ccc(N2C(=O)C(Cl)=C(N3CCN(Cc4ccccc4)CC3)C2=O)cc1,u,-3,-25,x,i
Cc1ccc(Nc2n[nH]c(=S)s2)cc1F,-17,7,11,-76*,i
CNC(=O)c1ccccc1NC(=O)c1ccc(C)c(S(=O)(=O)N2CCCCC2)c1,-16,-3,-13,0,-112%*
SMILES,Six1-Eya2 inh,PI4K2A inh,CtBP-E1A blk,PI5P4Ka inh,Akt phos inh
C(=C\CSc1ncn[nH]1)/CSc1ncn[nH]1,2,1,-1,3,i
CC1CC(C)CN(CCC(=O)Nc2cccc(Cl)c2)C1 (configuration not stated),-1,0,10,x,i
COc1cccc(NC(=O)NCc2ccccc2F)c1,-1,6,12,-15,i
C=C(C)Cn1c(CCNC(=O)CCC)nc2ccccc21,-1,8,0,x,-104%*
CCCCOc1ccc(C(=O)NCC(=O)NCC(=O)OCC)cc1,2,-1,6,x,i
O=[N+]([O-])c1ccc(NN=Cc2ccccc2O)nc1,-78*,0,-79*,3,i
Cc1ccc(-c2csc(NC(=O)c3ccccc3F)c2C(=O)O)cc1,-70*,-1,x,u,i
Cc1ccc(N2CCN(S(=O)(=O)N3CCCCC3)CC2)cc1C,-16,-6,-4,4,i
COc1cc(/C=C2/C(=O)NN(c3cccc(Cl)c3)C2=O)cc(OC)c1O,-3,-23,3,u,i
C[C@H]1c2cccc(O)c2C(O)=C2C(=O)[C@]3(O)C(O)=C(C(N)=O)C(=O)[C@@H](N(C)C)C3[C@@H](O)C21 (some centres not stated),-25,-4,-26,0,i
COc1ccc2nc(NC(=O)c3ccccc3C(=O)O)sc2c1,-9,5,10,-6,i
Nc1c(C(=O)Nc2nc3ccccc3s2)sc2nc(-c3cccs3)ccc12,6,-63*,-11,x,i
OCCCN1CNC(=S)NC1,4,-1,8,8,i
CCOc1ccc(C2C(=O)N(C3CCCCC3)CC(=O)N2CC2CCCO2)cc1OC (configuration not stated),1,1,-4,-2,i
Nc1ccc(-c2nc3ccc(-c4nc5ccccc5o4)cc3[nH]2)cc1,7,3,0,4,i
CC(C)N(Cc1ccccc1)C(=O)COC(=O)/C=C/c1cnc2ccccc2n1,-22,8,-87*,-4,i
NC(=O)/C(=N\OC(=O)c1ccco1)c1nc(-c2ccc(Br)cc2)cs1,u,15,u,-69*,i
Cc1cc(C)n2cnnc2n1,-2,-1,6,0,i
N/C(=N\NC(=O)Nc1ccc(Cl)cc1)c1ccccn1,u,-5,-76*,4,i
Cc1ccc(-c2cc(-c3ccccc3)c(C#N)c(N)n2)o1,18,6,8,-58*,i
CC(=O)Oc1cc2c(C(C)=O)coc2c2ccccc12,0,4,6,1,-144%*
Cc1cc(C)c(S(=O)(=O)/N=C2/C=C(Sc3ncn[nH]3)C(=O)c3ccccc32)cc1C,1,-54*,-30,-80*,i
COc1ccc(C(=O)COC(=O)CN2CC(=O)Oc3ccccc32)cc1Br,-93*,1,-93*,-23,i
CCN(CC)CCn1c(=O)n(-c2ccc(Cl)cc2)c(=O)c2c3c(sc21)CN(C)CC3,-2,4,0,-2,i
N#CC(=Cc1ccc(O)cc1)C(N)=C(C#N)C#N,-6,-7,-15,-69*,i
COc1ccccc1N1CCN(CC(=O)NC(=O)NCc2ccccc2)CC1,2,-4,2,7,i
CN(CC(=O)Nc1cccc(F)c1)C(=O)c1ccc(C(=O)c2ccccc2)cc1,2,2,-2,12,i
CCNc1ccccc(C(=O)/C=C/c2ccc3c(c2)OCO3)c1=O,-21,-12,-1,-56*,x
